Screening data from PubChem.
RORg inh: qHTS for inhibitors of ROR gamma transcriptional activity; Potency, µM (series often up to 53.6 µM), for inactives: top-dose activity change, negative = inhibition, actives largely listed as inhibitors; actives 5.4% (n = 310,000); Drosophila S2 Gal4-RORgamma UAS-luciferase reporter, 20 h; Nuclear receptor ROR-gamma (Mus musculus), P51450; further: nearly all actives have a fitted effect of over 60% in size
Target sequence (P51450 whole entry, looked up, the tested form may be a part): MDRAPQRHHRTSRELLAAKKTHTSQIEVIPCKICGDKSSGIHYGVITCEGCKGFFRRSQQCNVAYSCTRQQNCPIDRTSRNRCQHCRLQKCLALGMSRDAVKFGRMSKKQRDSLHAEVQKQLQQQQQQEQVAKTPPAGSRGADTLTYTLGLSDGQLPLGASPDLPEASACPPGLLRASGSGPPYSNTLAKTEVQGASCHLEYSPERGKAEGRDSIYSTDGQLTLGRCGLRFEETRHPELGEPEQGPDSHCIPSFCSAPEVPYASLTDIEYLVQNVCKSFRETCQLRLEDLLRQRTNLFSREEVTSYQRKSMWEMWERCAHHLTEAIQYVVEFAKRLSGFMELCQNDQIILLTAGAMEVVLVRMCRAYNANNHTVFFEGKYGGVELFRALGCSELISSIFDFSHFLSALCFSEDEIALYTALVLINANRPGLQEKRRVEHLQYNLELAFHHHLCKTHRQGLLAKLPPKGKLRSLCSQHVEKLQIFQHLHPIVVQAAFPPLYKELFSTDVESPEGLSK
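Luciferase reporter read in Schneider cells carrying Gal4-RORγ (mouse) and UAS-Photinus luciferase; cells given compound 1 h before 700 uM copper sulfate induction, then incubated 20 h at ambient temperature.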
VP16 counter: VP16 counterscreen qHTS for inhibitors of ROR gamma transcriptional activity. actives 3.5% (n = 310,000). Drosophila S2 Gal4-VP16 UAS-luciferase, luminescence, 20 h. Potency, µM (doses to about 53.6 µM), for the others: top-dose activity, negative = inhibition, usual class: inhibitors. AID 2546, 2010;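 further: Gal4-VP16 expression switched on by copper sulfate through the metallothionein promoter; nearly all actives have a fitted effect of over 50% in size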
KinaseGlo FLuc: Counterscreen for Luciferase (Kinase-Glo TM) Inhibition | Luciferin 4-monooxygenase (Photuris pensylvanica), Q27757 | actives 0.28% (n = 200,000) | AID 1379, 2008 | Kinase-Glo luciferase, ATP luminescence, 8 min | Potency, µM (highest dose often 38.3 µM), for inactives: at the highest dose activity change, negative = inhibition, usual class: inhibitors; further: nearly all actives have a fitted effect of over 60% in size
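Light output from Kinase-Glo luciferase with luciferin and 10 uM ATP in 50 mM imidazole pH 7.2, KCl, MgCl2, Tween 20, BSA; compound pin-delivered, 8-min ambient incubation, then luminescence read.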
The depositor's hits bear a star; ? = inconclusive; . = not tested or not shown; ! = not active in a repeat; [ ] = remark or other dose. Hits are enriched below; roughly 6.2% of the tested compounds scored in any of these assays. The call rests on the fitted dose curve; in most records, active means well fitted curve in the direction sought with a large enough effect; inconclusive means small, poorly fitted or top-dose-only effect, or another doubt; inactive means no such curve, though single readings can be large; an effect the other way counts as inactive or inconclusive. On the % scale 0 is the no-effect control and ±100 the full control effect; potency means the concentration at half of the fitted maximal effect.

SMILES	RORg inh	VP16 counter	KinaseGlo FLuc
CCn1cc(C(=O)NCCC2=CCCCC2)c(=O)c2cc(S(=O)(=O)N(C)C)ccc21	?	-3%	3%
N/C(=C\C(=O)c1cc(Cl)ccc1O)C(Cl)(Cl)Cl	4µM*	?	.
CSc1ccc(C2C(C#N)=C(N)Oc3c2ccc(=O)c2c(C)oc(C)c32)cc1 (stereo not given)	6.3µM*	?	-5%
Cc1ccc(OCC(=O)N2CCCCC2)c(Br)c1	33%	0%	2%
CCCCOC(=O)c1ccc(NC(=O)c2cc(Cl)c(Cl)cc2C(=O)O)cc1	19%	5%	4%
CCC(=O)Nc1cccc(NC(=S)NC(=O)c2ccccc2)c1	4%	-2%	0%
COc1ccc(NC(=O)c2nc[nH]c2C(=O)N[C@@H](C)c2ccccc2)cc1	6.3µM*	8.9µM*	.
COc1cc(NC(=O)[C@@H](NC(=O)c2ccco2)C(C)C)c(OC)cc1NC(=O)c1ccccc1	-25%	4%	1%
Cc1nnc(SCC(=O)NC(C)(C)C)n1C1CCCCC1	0%	-13%	2%
CCN(CC)c1ccc(NC(=O)c2ccco2)cc1	?	?	4%
CC(C)CC(NC(=O)C(CC(C)C)NC(=O)C(Cc1ccc(OCc2ccccc2)cc1)NC(=O)OC(C)(C)C)C(N)=O (stereo not given)	-4%	2%	0%
O=C(N/N=C/c1c[nH]c2ccccc12)c1cc(-c2ccccc2)n[nH]1	20%	2%	-2%
CC1CC(C)(C)NC(=S)N1CC(=O)NCc1ccccc1Cl (stereo not given)	?	?	0%
CCCCOC(=O)c1ccc(NC(=S)NC(=O)c2c(Cl)cnn2C)cc1	14µM*	?	-5%
Cc1oc(-c2ccc(Cl)cc2)nc1CN1CCC(C(=O)NCCCN2CCCC(C)C2)CC1 (stereo not given)	1%	1%	.
CCN(CC)C(=O)c1sc2nc(-c3cccs3)cc(-c3cccs3)c2c1N	-40%	-1%	.
C=CCn1c(SC(F)F)nc2scc(-c3ccco3)c2c1=O	?	5µM*	.
CCOC(=O)c1sc2nc(C)nc(NCc3ccc(Cl)cc3)c2c1C	?	-9%	.
Cc1cc(CNC(=O)COc2ccccc2)c2ccccc2n1	?	-15%	-4%
CCOCCCn1c(=S)[nH]c2cc(C(=O)N3CCN(C)CC3)ccc2c1=O	2%	-2%	1%
O=C1OCCC1N(C(=O)C1CC1)c1cccc(Cl)c1 (stereo not given)	-3%	-4%	.
CC(=O)c1cc(C(=O)N2CCc3c([nH]c4ccccc34)C2C2CCCCC2)[nH]n1 (stereo not given)	41%	-6%	4%
Cc1ccc(OCCOC(=O)Cn2nc(C)c([N+](=O)[O-])c2C)cc1	4%	-13%	-2%
CCOc1ccc(C(=O)Nc2cccc(C(=O)O)c2)cc1Cl	6.3µM*	?	-6%
Cc1cc(C)c(S(=O)(=O)Nc2ccccc2C(=O)N2CCOCC2)c(C)c1	9%	-4%	.
SMILES	RORg inh	VP16 counter	KinaseGlo FLuc
Clc1ccc(SCc2cc(N3CCOCC3)nc(-c3ccccn3)n2)cc1	0.56µM*	4.5µM*	1%
Cc1cccc(NC(=S)N(CCCN2CCCC2)Cc2cccn2Cc2ccc(Cl)cc2)c1	?	?	8%
COc1ccc(NC(=S)N2CCN(S(=O)(=O)c3ccccc3)CC2)cc1OC	8%	0%	.
CCN(CC(=O)NC(c1ccccc1)c1ccccc1)Cc1nc2ccccc2c(=O)[nH]1	2.5µM*	11µM*	-1%
CCN1CCN(Cc2ccc(NC(=O)c3cc(NC(=O)c4nccnc4N)cc(OC)c3)cc2C(F)(F)F)CC1	-41%	3%	.
Cc1ccc(C)c(-c2csc(NC(=O)c3cnccn3)n2)c1	0.5µM*	1.3µM*	7%
S=C(N/N=C/c1cccc2ccccc12)Nc1cccc(Cl)c1	0.45µM*	7.9µM*	.
CC(C)(C)c1ccc(OCCC(=O)NC2=NCCS2)cc1	3.5µM*	8.9µM*	-3%
O=C(NCCO)C(=O)Nc1cc2c3c(c1)CCN3C(=O)CC2	-15%	-2%	.
CCN(C(=O)COC(=O)CN(C)S(=O)(=O)c1ccc(NC(C)=O)cc1)C1CCS(=O)(=O)C1 (stereo not given)	4%	1%	.
Cc1c(Cl)cccc1NC(=O)CNC(=O)c1ccccc1F	2%	-12%	-1%
Cc1ccccc1CN(C)C(C)C(=O)NCc1ccccc1 (stereo not given)	5%	10%	.
CCC(=O)Nc1ccc(-c2nc3ccccc3c(=O)o2)cc1	-92%	16µM*	-15%
Cn1c(=O)c(CCc2ccccc2)nc2cnc(N3CCNCC3)nc21	-10%	7%	-5%
Cc1cc(N=Cc2c(CO)cnc(C)c2O)c(N=Cc2c(CO)cnc(C)c2O)cc1C.[Zn]	.	.	-2%[7.66 µM]
COC(=O)COc1ccc(S(=O)(=O)Nc2ccccc2C(=O)OC)cc1	-15%	0%	-1%
O=C(COC(=O)CCS(=O)(=O)c1ccc(Cl)cc1)NCCc1ccccc1	5.6µM*	4%	5%
Cc1ccc(CNC(=O)CCSCc2cccc(F)c2)cc1	12%	1%	.
Cc1ccc(Cl)cc1NC1=C/C(=N\S(=O)(=O)c2cccs2)c2ccccc2C1=O	-92%	5µM*	-23%
CCCc1cc(=O)[nH]c(-n2[nH]c3c(c2=O)CCCC3)n1	2.2µM*	3.5µM*	-5%
Cc1[nH]n(-c2ccccc2)c(=O)c1C(C[N+](=O)[O-])c1ccc(Br)cc1 (stereo not given)	?	-26%	2%
COc1ccc(N2CCN(c3ncccc3C#N)CC2)cc1	20%	-8%	0%
O=C(/C=C/c1ccccc1)c1ccccc1	-44%	-7%	-17%
CC(C1CC1)N(Cc1ccccc1)C(=S)Nc1ccccc1Cl (stereo not given)	10µM*	?	-1%
S=C(NCc1ccc(Cl)cc1)NCc1ccccn1	16µM*	?	-1%
SMILES	RORg inh	VP16 counter	KinaseGlo FLuc
CCOc1ccc(NC(=O)CSc2nc3nc(C)cc(C)n3n2)cc1	?	11µM*	.
O=C(Nc1ccccc1Oc1cccnc1)C1CCCN(C/C=C/c2ccccc2)C1 (stereo not given)	13%	-10%	.
Oc1ccc(C(=S)N2CCN(Cc3ccccc3)CC2)cc1	-2%	4%	.
C/C(=N/NC(=O)c1ccc(Br)o1)C(C)C	-38%	-15%	-2%
Cc1ccc(C2=NNC(=Nc3ccc(F)cc3)SC2)cc1	?	?	0%
CCCC(=O)OC/C(O)=C(\C#N)c1nc2ccccc2[nH]1	4µM*	?	1%
O=C(Nc1c2c(nn1-c1ccccc1)CS(=O)(=O)C2)c1ccc2c(c1)OCO2	21%	5%	.
O=c1cc(-c2ccc(F)cc2F)[nH]c2ccccc12	8.9µM*!	-2%[96.6 µM]	2%[39.9 µM]
O=C(Nc1ccc(N2CCN(C(=O)c3cccs3)CC2)c(Cl)c1)c1ccco1	?	-2%	-4%
COc1ccc(NC(=S)N2CCN(c3ccccn3)CC2)cc1	-24%	-6%	1%
Cn1ncc(S(=O)(=O)Cc2ccccc2)c(Cl)c1=O	-3%	-5%	.
CCn1c(=O)n(CC(=O)NC2CCCC(C)C2C)c(=O)c2ccccc21 (stereo not given)	5%	-7%	2%
Nc1ncnc2c1cnn2-c1ccccc1	2%	6%	0%
O=C(CCc1ccccc1)NNC(=O)Nc1ccc(Br)cc1	0%	2%	.
O=c1[nH]c(SCc2n[nH]c(=S)n2-c2ccccc2)nc2ccccc12	-34%	7%	2%
CCOc1ccc2nc(N/C(N)=N/C(=S)Nc3ccc(OC)cc3)nc(C)c2c1	1.6µM*	?	-3%
CC(C)=CCl	-4%	7%	.
O=c1cc(CSc2nnc(-c3cccs3)n2Cc2ccccc2)nc2sc3ccccc3n12	?	14µM*	-7%
COc1cc(NC(=S)NC(C)=O)ccc1NC(=O)C(C)C	0%	-1%	-7%
COc1ccc(N2CC(C(=O)Nc3nnc(SCc4ccccn4)s3)CC2=O)cc1 (stereo not given)	23%	7%	6%
